# Results: PubChem BioAssay
# Activity calls are given as the source filed them. Unless noted, no rule for the calls is given here.
# Legend:
# [1] = HepG2 liver cancer cell viability effects, profiling panel, resazurin fluorescence, 24 h, PK04 Diversity Set (AID 1172); settings: higher = more signal; also: test concentration not given here
# [2] = basal S. cerevisiae growth modulation, no modifier, primary screen, OD600, strain BY4716, 24 h, basal condition (AID 1173); settings: OD600, 24 h, higher = more signal, called active from +8 up or from −8 down
# [3] = MM1S myeloma cell viability, profiling panel, resazurin fluorescence, basal, 24 h, PK04 Diversity Set (AID 1174); settings: higher = more signal, called active from +8 up or from −8 down;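 also: MM1S multiple myeloma cell line; test concentration not given here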
# [4] = target: Dihydroorotate dehydrogenase (quinone), mitochondrial (Plasmodium falciparum (isolate 3D7)) (UniProt Q08210); test: PfDHODH enzyme inhibitors, primary screen, biochemical, C-terminal His tag, absorbance 600 nm (AID 1175); settings: DCIP absorbance 600 nm, higher = more signal, called active from +8 up or from −8 down;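 also: recombinant parasite enzyme with a five histidine tag at its C terminus; test concentration not given here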
# [5] = P. aeruginosa biofilm formation inhibitors, primary screen, strain PAO1, LB-PBS medium, absorbance 600 nm (AID 1176); also: test concentration not given here; settings: P. aeruginosa PAO1 growth/biofilm, A600, 12 h; higher = more signal
# [6] = S. cerevisiae RM11-1a growth modifiers, primary screen, strain RM11-1a, OD600, basal, 24 h (AID 1177); settings: OD600, 24 h, higher = more signal, called active from +8 up or from −8 down;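 also: cultures grown under basal conditions with no added stressor; test concentration not given here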
# [7] = E. coli acrAB mutant growth effects, primary screen, E. coli filamentation inducers, strain DRC39, OD650, 24 h (AID 1178); settings: higher = more signal, called active from +8 up or from −8 down;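 also: growth measured as culture turbidity by optical density at 650 nm; test concentration not given here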
# [8] = E. coli acrAB mutant growth effects, primary screen, E. coli filamentation inducers, strain DRC39, OD650, 48 h (AID 1179);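 also: screen aims at cell division blockers that make cells filament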; settings: E. coli DRC39 delta-acrAB growth, higher = more signal, called active from +8 up or from −8 down
# [9] = RPMI8226 myeloma cell viability, profiling panel, resazurin fluorescence, basal, 24 h, PK04 Diversity Set (AID 1180); settings: higher = more signal;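 also: RPMI8826 multiple myeloma cell line at 5000 cells per well; test concentration not given here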
# [10] = target: E3 ubiquitin-protein ligase XIAP (Homo sapiens) (UniProt P98170); test: XIAP binders, primary screen, biophysical, small-molecule microarray, fluorescence 635 nm (AID 1181); settings: small-molecule microarray binding, higher = more signal;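 also: score merges 667 nm emission and signal to noise over triplicate slides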
# Sequence of E3 ubiquitin-protein ligase XIAP (Homo sapiens) (P98170 whole entry, looked up): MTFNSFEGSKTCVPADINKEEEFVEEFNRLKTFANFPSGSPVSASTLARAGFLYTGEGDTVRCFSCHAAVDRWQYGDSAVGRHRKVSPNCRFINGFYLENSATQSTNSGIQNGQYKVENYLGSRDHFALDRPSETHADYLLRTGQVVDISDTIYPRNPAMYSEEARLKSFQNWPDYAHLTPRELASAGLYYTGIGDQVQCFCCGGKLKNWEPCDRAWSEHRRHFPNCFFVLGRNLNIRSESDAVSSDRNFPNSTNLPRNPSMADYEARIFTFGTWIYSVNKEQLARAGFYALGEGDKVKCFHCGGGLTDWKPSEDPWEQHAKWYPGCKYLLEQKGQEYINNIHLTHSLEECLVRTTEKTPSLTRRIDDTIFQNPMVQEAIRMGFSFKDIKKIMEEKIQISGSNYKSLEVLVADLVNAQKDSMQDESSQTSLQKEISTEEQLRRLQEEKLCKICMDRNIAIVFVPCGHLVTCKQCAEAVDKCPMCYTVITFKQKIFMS
# Sequence of Dihydroorotate dehydrogenase (quinone), mitochondrial (Plasmodium falciparum (isolate 3D7)) (Q08210 whole entry, looked up): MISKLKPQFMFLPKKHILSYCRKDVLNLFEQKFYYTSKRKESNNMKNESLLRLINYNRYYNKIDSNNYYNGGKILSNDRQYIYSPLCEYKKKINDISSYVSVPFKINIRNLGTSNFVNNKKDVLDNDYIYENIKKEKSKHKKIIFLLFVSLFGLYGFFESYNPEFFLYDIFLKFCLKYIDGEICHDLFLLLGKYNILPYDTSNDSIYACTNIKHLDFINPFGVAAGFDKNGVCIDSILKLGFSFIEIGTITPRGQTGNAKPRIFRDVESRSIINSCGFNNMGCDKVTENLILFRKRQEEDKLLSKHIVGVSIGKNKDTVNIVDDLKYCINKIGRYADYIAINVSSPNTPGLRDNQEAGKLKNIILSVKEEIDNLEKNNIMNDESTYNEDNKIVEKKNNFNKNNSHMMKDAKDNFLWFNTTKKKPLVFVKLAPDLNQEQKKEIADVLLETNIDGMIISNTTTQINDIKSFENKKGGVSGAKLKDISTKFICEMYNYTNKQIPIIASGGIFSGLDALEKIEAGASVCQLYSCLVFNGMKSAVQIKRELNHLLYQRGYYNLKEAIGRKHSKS
SMILES,z-score [1],z-score [2],z-score [3],composite z-score [4],z-score [5],z-score [6],z-score [7],z-score [8],z-score [9],composite z-score [10]
COC(=O)[C@@]1(Cc2ccc(OC)cc2)[C@H]2c3cc(C(=O)N(C)C)n(CCF)c3C[C@H]2CN1C(=O)c1ccccc1,0.586,2 (inactive),-0.386 (inactive),0.343 (inactive),-0.278 (inactive),0.177 (inactive),0.471 (inactive),-0.143 (inactive),-0.102,-0.0592
O=C1O[C@H](c2ccccc2)[C@H](c2ccccc2)N2[C@H]1[C@@H](C(=O)N1CCN(c3ncccn3)CC1)[C@]1(C(=O)Nc3ccc(C#CCCO)cc31)[C@H]2c1ccc(OCCO)cc1,0.956,1.01 (inactive),-0.901 (inactive),-0.692 (inactive),3.36 (inactive),1.2 (inactive),0.275 (inactive),-0.432 (inactive),0.747,0.256
COc1ccc([Si](C)(C)[C@@H]2[C@@H](CCO)O[C@]3(C(=O)N(Cc4ccccc4)c4ccc(N5CCCCC5=O)cc43)[C@H]2C)cc1,-1.62,0.86 (inactive),-3.11 (inactive),-2.04 (inactive),-0.565 (inactive),3.49 (inactive),-0.277 (inactive),-0.18 (inactive),-2.29,-0.0826
O=C(N1CCOCC1)[C@@]1(CCS(=O)(=O)c2ccccc2)COC(c2ccc(OCCCO)cc2)=N1,0.0754,0.0036 (inactive),-0.262 (inactive),0.0576 (inactive),0.193 (inactive),0.0216 (inactive),-0.0668 (inactive),0.589 (inactive),-0.387,-0.02
CC(C)C[C@@H]1NC(=O)[C@@]23C(=O)N[C@@H](Cc4ccccc4)C2[C@H](C)[C@@]2(C)O[C@H]2C3/C=C/C/C=C\CNC(=O)[C@@H]2CCCN2C1=O (stereo not given in full),-0.462,-0.47 (inactive),0.17 (inactive),-0.487 (inactive),0.577 (inactive),-0.0014 (inactive),-0.536 (inactive),-0.146 (inactive),-0.39,-0.207
N#Cc1ccc(NN2C(C(O)c3ccco3)C=CC3C(=O)N(c4ccccc4)C(=O)C32)cc1 (stereo not given),-0.674,-0.36 (inactive),-0.512 (inactive),0.0512 (inactive),1.07 (inactive),0.293 (inactive),-2.14 (inactive),-2.13 (inactive),-0.607,0.0794
C=C(COC)C(=O)CC[C@H](OC(=O)c1ccccc1-c1ccccc1C(=O)O)c1ccc(CO)o1,-0.45,0.624 (inactive),-0.176 (inactive),-1.39 (inactive),1.85 (inactive),0.89 (inactive),-0.573 (inactive),-0.399 (inactive),-0.178,0.0402
COCCOC(=O)N1C(=O)[C@@]2(c3ccccc31)[C@H](c1ccccc1OCCO)N1[C@H](c3ccccc3)[C@H](c3ccccc3)OC(=O)[C@H]1[C@@H]2C(=O)N1CCc2cc(OC)c(OC)cc2C1,-0.413,1.99 (inactive),0.181 (inactive),0.301 (inactive),1.96 (inactive),3.06 (inactive),-1.29 (inactive),-1.3 (inactive),0.186,-0.146
CC(C)=CCCC(C)=CC(O)C1C=CC2C(=O)N(c3ccccc3)C(=O)C2N1Nc1ccc([N+](=O)[O-])cc1 (stereo not given),-0.674,-1.14 (inactive),-0.753 (inactive),-0.697 (inactive),0.492 (inactive),-0.853 (inactive),-1.49 (inactive),-1.43 (inactive),-0.276,0.0817
C=CCOC(=O)[C@@H]1[C@H]2C(=O)O[C@H](c3ccccc3)[C@H](c3ccccc3)N2[C@H](c2ccc(OCCOC(=O)[C@@H]3C[C@@H]4C(=O)N[C@@H](CCCCNC(C)=O)C(=O)N4[C@@H]3c3ccc(O)cc3)cc2)[C@@]12C(=O)Nc1ccc(I)cc12,0.971,1.8 (inactive),0.668 (inactive),-1.19 (inactive),0.42 (inactive),1.67 (inactive),0.514 (inactive),0.099 (inactive),0.616,0.158
C=C(C)[C@@H]1CC=C(C(O)C2C=CC3C(=O)N(C4CCCCC4)C(=O)C3N2Nc2ccc(OC)cc2)CC1 (stereo not given in full),0.14,0.702 (inactive),-0.0469 (inactive),-0.157 (inactive),0.987 (inactive),0.0587 (inactive),-0.703 (inactive),-0.0015 (inactive),0.199,0.356
CCOC(=O)C1=CC[C@@H](c2ccccc2)N(S(=O)(=O)c2ccc(C)cc2)[C@H]1C=C(C)C,0.576,2.78 (inactive),-0.85 (inactive),0.274 (inactive),0.229 (inactive),1.65 (inactive),-0.147 (inactive),0.449 (inactive),-2.1,0.394
CCCC[C@@H](O)C1=C(COc2ccccc2)Cn2c(=O)n(-c3ccccc3)c(=O)n2[C@H]1CO,-0.196,-4 (inactive),0.0088 (inactive),-1.05 (inactive),0.789 (inactive),-3.57 (inactive),1.36 (inactive),0.0244 (inactive),0.539,0.106
C[N+](C)(C)CCCCCCNC(=O)[C@@H]1C[C@@H]2C(=O)NCC(=O)N2[C@@H]1c1ccc(O)cc1,0.811,0.0566 (inactive),0.562 (inactive),-1.45 (inactive),-0.447 (inactive),0.311 (inactive),0.182 (inactive),0.128 (inactive),0.203,-0.128
O=C1C2C=CC(C(O)c3ccccn3)N(Nc3ccccc3)C2C(=O)N1c1ccccc1 (stereo not given),0.458,-1.07 (inactive),-0.702 (inactive),1.06 (inactive),0.35 (inactive),0.565 (inactive),-0.562 (inactive),-0.225 (inactive),0.16,0.109
COc1ccc([Si](C)(C)[C@@H]2[C@@H](CCO)O[C@]3(C(=O)N(Cc4cccc(N5C(=O)COc6ccccc65)c4)c4ccccc43)[C@H]2C)cc1,-2.07,0.967 (inactive),-3.29 (inactive),0.737 (inactive),1.3 (inactive),4.05 (inactive),0.775 (inactive),0.295 (inactive),-3.26,0.0424
CC1C=C(CCCO)C=C(C(=O)OCCS(C)(=O)=O)C(C(=O)OCCS(C)(=O)=O)=CN1Cc1cccc(OC(F)(F)F)c1 (stereo not given),-0.096,-3.46 (inactive),-0.0212 (inactive),-2.15 (inactive),0.944 (inactive),0.309 (inactive),0.736 (inactive),0.503 (inactive),0.0364,-0.0659
COC(=O)[C@@]1(Cc2ccc(F)cc2)[C@H]2c3cc(C(=O)N4CCCC4)n(Cc4ccccc4)c3C[C@H]2CN1C(=O)c1ccccc1,0.155,1.38 (inactive),-0.874 (inactive),0.335 (inactive),-0.526 (inactive),0.669 (inactive),0.392 (inactive),-0.406 (inactive),-0.922,-0.146
COCCOC(=O)N1C(=O)[C@@]2(c3cc(C#CC4(O)CCCCCC4)ccc31)[C@H](C(=O)N1CCc3cc(OC)c(OC)cc3C1)[C@H]1C(=O)O[C@H](c3ccccc3)[C@H](c3ccccc3)N1[C@@H]2c1ccccc1OCCO,0.032,1.96 (inactive),0.162 (inactive),0.666 (inactive),1.01 (inactive),2.98 (inactive),-0.0554 (inactive),0.585 (inactive),0.793,0.0297
CN(C)CCCC[C@@H]1NC(=O)[C@H]2C[C@@H](C(=O)NCCCCCCNC(=O)CS)[C@@H](c3ccc(O)cc3)N2C1=O,0.183,-0.213 (inactive),-0.614 (inactive),-0.368 (inactive),0.022 (inactive),-0.48 (inactive),0.0961 (inactive),-0.509 (inactive),-0.892,-0.0749
Cc1ccc(S[C@]2(C(=O)NCc3ccccc3)CC(=O)N(C3Cc4ccccc4C3)[C@@H]2c2ccc(CO)cc2I)cc1,-0.0974,-2.95 (inactive),-2.61 (inactive),-1.29 (inactive),0.761 (inactive),-2.63 (inactive),0.964 (inactive),1.52 (inactive),-1.89,-0.315
CC(C)(C)OC(=O)CC[C@@]1(C(=O)N2CCCCC2)N=C(c2ccc(OCCCO)cc2)O[C@@H]1c1ccccc1N=[N+]=[N-],-0.254,0.601 (inactive),-1.73 (inactive),0.27 (inactive),-0.279 (inactive),0.879 (inactive),0.264 (inactive),1.36 (inactive),-0.408,-0.0474
CC(C)CNC(=O)[C@@]1(c2ccc([N+](=O)[O-])cc2)CC(=O)N(C(C)C)[C@@H]1c1ccc(CO)cc1,-0.0273,-0.78 (inactive),1.23 (inactive),1.14 (inactive),-0.301 (inactive),-0.738 (inactive),0.474 (inactive),1.53 (inactive),1.37,-0.13
C#CCNS(=O)(=O)N(C)C,0.175,-0.61 (inactive),-0.207 (inactive),0.196 (inactive),-0.218 (inactive),0.648 (inactive),-0.263 (inactive),0.56 (inactive),0.544,-0.05
CC(C)[Si](C#C[Si](C(C)C)(C(C)C)C(C)C)(O[C@H](C)c1cn(Cc2cccc(Cl)c2)nn1)C(C)C,0.205,0.916 (inactive),1.77 (inactive),0.621 (inactive),0.444 (inactive),0.0575 (inactive),2.07 (inactive),1.52 (inactive),1.68,-0.205
CN1C(=O)C2C=CC(C(O)c3ccc(F)cc3)N(N3CCCCC3)C2C1=O (stereo not given),-1.49,1.62 (inactive),-1.78 (inactive),-0.555 (inactive),1.41 (inactive),1.42 (inactive),-1.02 (inactive),-0.837 (inactive),-1.79,-0.0727
